Sampled rows, rich in hits. Any-hit rate of the full collection: about 2.2%.
Abeta rescue – A-beta toxicity reversal in yeast. yeast expressing A-beta42, growth rescue, OD600, 48 h; response scale: 0% DMSO, 100% iron-clioquinol control. Potency, µM (highest dose often 46.1 µM), usual class: activators. 410,000 tested, 0.063% active; further: nearly all actives have a fitted effect of over 55% in size
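Yeast growth medium received pinned compounds, then yeast cells expressing toxic A-beta were added; plates incubated at 30 C for 48 hr. Growth read as absorbance at 600 nm, normalized to DMSO and equimolar FeCl3 plus clioquinol controls.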
Mito fusion act – inhibitors of mitochondrial division or activators of mitochondrial fusion; AID 485298; S. cerevisiae fusion-defective mutant growth rescue, CellTiterGlo 48 h; 320,000 tested, 0.23% active; Potency, µM (series often up to 46.1 µM), actives largely listed as activators; further: nearly all actives have a fitted effect of over 45% in size
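Compounds are tested for their ability to restore growth of mitochondrial fusion-defective yeast strains at non-permissive 37C in YPEG medium over 48 hours. Viability is quantified by luciferase luminescence.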
FUS yeast rescue – rescues growth of FUS-expressing yeast. S. cerevisiae FUS-expressing, growth rescue, OD600, 24 h. Potency, µM (doses to about 76.6 µM), most hits filed as activators. 390,000 tested, 0.24% active; further: nearly all actives have a fitted effect of over 55% in size
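Compound concentration series was pinned onto galactose-induced FUS-expressing yeast seeded at OD 0.005. Plates sat 24hr at 30C; absorbance at 600 nm gave growth. DMSO served as background control.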
TDP-43 yeast inh – inhibitors of TDP-43 toxicity in yeast; Potency, µM (titrated, usually from 46.1 µM), most hits filed as activators; 410,000 tested, 1.8% active; AID 652104; TDP-43 expressing yeast growth rescue, BacTiter-Glo, 24 h; further: nearly all actives have a fitted effect of over 50% in size
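Luminescence from BacTiter-Glo reports growth of TDP-43-expressing yeast after 24 hr at 30 deg C with compound. Cells were raffinose-pregrown to mid-log, then seeded in galactose medium at OD600=0.02.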
aSyn yeast inh – inhibitors of alpha-synuclein toxicity in yeast. Yeast expressing alpha-synuclein, growth rescue, BacTiter-Glo, 24 h. Potency, µM (doses to about 46.1 µM), actives largely listed as activators. 370,000 tested, 0.14% active; further: nearly all actives have a fitted effect of over 65% in size
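Rescue of yeast growth: cells expressing toxic alpha-synuclein, induced in galactose at OD600 0.02, incubated with compound 24 h at 30 C. ATP luminescence quantified growth; inhibitors of toxicity appear as activators.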
Large screens that a line does not name were inactive. The call rests on the fitted dose curve; in most records, active means well fitted curve in the direction sought with a large enough effect; inconclusive means small, poorly fitted or top-dose-only effect, or another doubt; inactive means no such curve, though single readings can be large; an effect the other way counts as inactive or inconclusive.

COc1ccc(-c2nc(NC(=O)Cn3ccc(C(F)(F)F)n3)sc2C)cc1	TDP-43 yeast inh 35.5µM
O=S(=O)(CCSc1nc2ccccc2s1)c1nc2ccccc2s1	TDP-43 yeast inh 2.51µM
CCOC(=O)NCc1ccc(Cl)c(Cl)c1	TDP-43 yeast inh 18µM
O=C(NC1CCCCN(Cc2cccc(C(F)(F)F)c2)C1=O)c1ccc(-c2ccccc2)cc1 (stereo not given)	none (no result: Abeta rescue, Mito fusion act, TDP-43 yeast inh, aSyn yeast inh)
CCOC(=O)c1ccc(NC(=S)N2CCSC2c2ccc(Cl)cc2)cc1 (stereo not given)	Mito fusion act inconclusive, FUS yeast rescue inconclusive, TDP-43 yeast inh 16µM
C/C(=N/Nc1ncc(Br)cn1)c1ccc(Br)cc1	TDP-43 yeast inh 28.2µM
CC(C)(C)NC(=S)NC(=O)C12CCC3CC(CC(C3)C1)C2	Abeta rescue 6.3µM
Cc1cc(C)nc(NC(=O)/C=C/c2ccccc2Cl)c1	Mito fusion act 25.1µM, TDP-43 yeast inh 12.6µM (no result: FUS yeast rescue)
O=C(NC1CCN(C(=O)Nc2ccccc2Cl)CC1)c1cccc(F)c1	none
COc1ccc(C(C(=O)Nc2ccc(F)cc2)N2CCN(C(=O)c3ccco3)CC2)cc1 (stereo not given)	none (no result: Mito fusion act)
O=C(CSc1nnc(-c2ccccc2)n1-c1ccc(Cl)cc1)c1ccc(Cl)cc1	none (no result: Abeta rescue, Mito fusion act, TDP-43 yeast inh, aSyn yeast inh)
Cc1ccc(NP(=O)(c2ccc(N(C)C)cc2NC(=O)c2cccs2)N2CCOCC2)cc1 (stereo not given)	none
Cc1ccc(S(=O)(=O)NOCc2ccccc2)cc1	aSyn yeast inh 18µM (no result: Mito fusion act)
COc1ccc(C(=O)COC(=O)c2cc(S(=O)(=O)N3CCCCC3)ccc2N2CCOCC2)c(OC)c1	FUS yeast rescue 16µM, TDP-43 yeast inh inconclusive
C#CCN1CC(N(C)CCOC(=O)c2ccc(OC)c(OC)c2)CS1(=O)=O (stereo not given)	none (no result: Abeta rescue, Mito fusion act, TDP-43 yeast inh, aSyn yeast inh)
CN(N)c1nc(-c2ccccc2)cc(-c2ccccc2)n1	TDP-43 yeast inh 11µM
O=C(NCc1ccc(F)c(F)c1)C1CCCN(c2nc3ccccc3o2)C1 (stereo not given)	none (no result: Abeta rescue, Mito fusion act, TDP-43 yeast inh, aSyn yeast inh)
C[C@@H]1C=CC(=O)O[C@@H]1c1ccc(Cl)cc1	TDP-43 yeast inh 13µM
Nc1ncnc2c1ncn2[C@@H]1O[C@H](CO)[C@@H](O)[C@H]1O	none
CCCCCOc1ccc(/C=N/NC(=O)CSc2nnc(-c3ccc(OC)cc3)n2-c2ccc(C)cc2)cc1	none (no result: Abeta rescue, Mito fusion act, TDP-43 yeast inh, aSyn yeast inh)
N#Cc1c(-c2ccncc2)cc(-c2ccc(F)cc2)nc1N	Abeta rescue 5.62µM
CCC(=O)N1CCc2cc(Br)cc(S(=O)(=O)CCC(=O)NCCc3cccc(C)c3)c21	none (no result: Mito fusion act, aSyn yeast inh)
CCCN(CCC)C(=O)c1cc2c(=O)n3cccc(C)c3nc2s1	none
CCOC(=O)c1ccc(NC(=O)c2cn(-c3ccccc3)nc2-c2ccc(OC)c(OC)c2)cc1	FUS yeast rescue 25µM, TDP-43 yeast inh inconclusive (no result: Mito fusion act, aSyn yeast inh)
O=C(NC(=S)Nc1ccc(N2CCCCC2)c(Cl)c1)c1cccs1	TDP-43 yeast inh 35µM (no result: Mito fusion act, FUS yeast rescue)
NC(=O)/C(=N\OC(=O)c1ccco1)c1nc(-c2ccc(Br)cc2)cs1	TDP-43 yeast inh 15.8µM (no result: FUS yeast rescue)
O=C1CC(N2CCN(c3ccccc3Cl)CC2)C(=O)N1c1ccc(F)cc1 (stereo not given)	TDP-43 yeast inh inconclusive
O=C(O)CCCCCN1C(=O)C(O)=C(C(=O)/C=C/c2ccccc2)C1c1ccc2c(c1)OCO2 (stereo not given)	FUS yeast rescue 35µM
COc1ccccc1NC(=O)OC1CCC12CCCCC2 (stereo not given)	none (no result: Abeta rescue, Mito fusion act, TDP-43 yeast inh, aSyn yeast inh)
C/C(=N\Nc1ccc(C(=O)O)cc1)c1ccc(Br)cc1	TDP-43 yeast inh 10µM
CCOC(=O)c1c(S(=O)(=O)N2CCC(C(=O)Nc3ncccc3C)CC2)c(C)n(C)c1C	none (no result: Mito fusion act, aSyn yeast inh)
CCc1ccccc1NC(=O)c1cnn(-c2ccccc2)c1C	TDP-43 yeast inh 14µM
CC1CCCCC1NC(=O)COC(=O)c1ccc(N(C)C)cc1 (stereo not given)	TDP-43 yeast inh 16µM
COc1ccc(Br)c(C(=O)OCC(=O)NC(=O)NC2CCCC2)c1	TDP-43 yeast inh 18µM, aSyn yeast inh inconclusive (no result: Mito fusion act)
O=C(Nc1ccc([N+](=O)[O-])cc1)C1COc2ccccc2O1 (stereo not given)	Abeta rescue 8.9µM, TDP-43 yeast inh inconclusive
O=C(c1ccco1)N1CCN(C(=O)c2ccc(-c3ccc(Cl)cc3)o2)CC1	TDP-43 yeast inh 22µM
COc1ccccc1C(=O)NNC(=S)NC(=O)c1cc(OC)c(OC)c(OC)c1	Abeta rescue 6.3µM, TDP-43 yeast inh 10µM, aSyn yeast inh inconclusive
Cc1ccc(C)c(NC(=O)N2CCCCCC2)c1	none
COC(CNC(=O)[C@H](Cc1c[nH]c2ccccc12)NC1(C(=O)NC2CCCCC2)CCCCC1)OC	none (no result: Abeta rescue, Mito fusion act, TDP-43 yeast inh, aSyn yeast inh)
Cc1cc(Cl)c2oc(C(=O)N3CCN(C(=O)c4ccco4)CC3)c(C)c2c1	Mito fusion act inconclusive, FUS yeast rescue inconclusive, TDP-43 yeast inh 22µM
C[n+]1c(/C=C/c2ccnc3ccccc23)cc(/C=C/c2ccnc3ccccc23)c2ccccc21	none (no result: Abeta rescue, Mito fusion act, FUS yeast rescue, TDP-43 yeast inh)
Clc1ccccc1-c1nc2ccccc2c2nncn12	TDP-43 yeast inh 40µM
COc1ccc(N2C(=O)CC(SCC(=O)O)C2=O)cc1 (stereo not given)	none
CCOC(=O)C1CCCN(C(=O)c2cc3c(Cl)nc4ccccc4c3s2)C1 (stereo not given)	FUS yeast rescue inconclusive, TDP-43 yeast inh inconclusive (no result: Mito fusion act, aSyn yeast inh)
CCCC(=O)N1CCC[C@]2(CC[C@H](CCC#N)O2)C1	none (no result: Abeta rescue, Mito fusion act, TDP-43 yeast inh, aSyn yeast inh)
Cc1ccc(C)c(NC(=O)N2CCc3ccccc3C2)c1	TDP-43 yeast inh 20µM
Nc1ncnc2c(C3OC(CO)C(O)C3O)c[nH]c12 (stereo not given)	TDP-43 yeast inh 3.2µM, aSyn yeast inh 11µM (no result: Mito fusion act, FUS yeast rescue)
O=C(c1cc2c(Cl)nc3ccccc3c2s1)N1CCCCC1	TDP-43 yeast inh 35µM (no result: Mito fusion act, aSyn yeast inh)
COc1ccc(NC(=O)c2cc(C(C)=O)n3ccccc23)cc1Cl	none (no result: Mito fusion act, aSyn yeast inh)
Cc1cc(Cl)ccc1OCC(=O)NNC(=O)C1CCN(c2ncnc3sc(C)c(C)c23)CC1	FUS yeast rescue inconclusive, TDP-43 yeast inh 22µM
O=C(COc1cccc(Cl)c1)N1CCC(c2nc3ccccc3o2)CC1	TDP-43 yeast inh 28µM (no result: Mito fusion act, aSyn yeast inh)
CCOc1cc(-c2cc(-c3ccc(N)cc3)nc(N)c2C#N)ccc1O	TDP-43 yeast inh 15.8µM
Cn1cccc1C(=O)N1CCN(S(=O)(=O)c2ccc(C(C)(C)C)cc2)CC1	none (no result: Abeta rescue, Mito fusion act, TDP-43 yeast inh, aSyn yeast inh)
NS(=O)(=O)c1ccc(Nc2nc(-c3ccc(O)cc3O)cs2)cc1	none (no result: FUS yeast rescue)
Clc1cc(Cl)cc(CNC2CCC23CCCCC3)c1 (stereo not given)	none (no result: Abeta rescue, Mito fusion act, TDP-43 yeast inh, aSyn yeast inh)
O=C(COc1ccccc1)Nc1ccc2[nH]ncc2c1	none
COC(=O)Cn1c(SCCOc2ccccc2Cl)nc2ccccc21	TDP-43 yeast inh 28.2µM (no result: Mito fusion act, aSyn yeast inh)
